# In the library only some 3.4% were active in any assay of this set; here they are far more common.
# rRNA inh HTS = inhibits bacterial ribosomal RNA function over humanized ribosomes. E. coli WT GFP vs humanized-ribosome RFP mutants, fluorescence, 24 h; stronger effect = lower value; DMSO median 0, no signal -100. GFP signal change (wild-type ribosome), % (test concentration not listed). 350,000 tested, 1.6% active;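 active = significant combined selectivity score with lowered wild-type GFP, culture density cut under 30%, mutant RFP and density less affected; inactive = any of these conditions unmet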
# PGC1a acetyl inh = PGC1a acetylation modulation, inhibitor mode; U2OS PGC1a acetylation, AlphaScreen anti-acetyl-lysine; with virally co-expressed GCN5 acetyltransferase; inhibition, % at 15.6 µM; 350,000 tested, 0.17% active; AID 651687;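 active = every replicate shows inhibition of at least 40%; inconclusive = mean inhibition at least 40% but some replicate below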;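 note: 0% = neutral control wells and 100% = positive control wells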
# LGR2 antag = Drosophila LGR2 receptor signaling inhibition | HEK293 LGR2, CRE-luciferase, bursicon-stimulated, 4 h | inhibition, % at 9.99 µM | 380,000 tested, 0.35% active | AID 720647;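 active = drop in luminescence signal, shown as inhibition above about 50% in the replicate tests, limit read from the data, passing the limit was not always enough; inconclusive = probably only some replicates passing the limit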;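 note: agonist challenge used bursicon conditioned medium at about half maximal strength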
# EWS-Fli block = inhibitors of EWS/Fli oncoprotein transcriptional activity; 350,000 tested, 0.67% active; inhibition, % at 12.6 µM; AID 651661; A673 NR0B1-luciferase reporter, viability-normalised;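 active = mean inhibition of at least 50% after viability correction, with every replicate also passing that limit; inconclusive = mean reaches 50% but only one of two replicates passes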;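 note: firefly luciferase signal divided by Alamar Blue viability fluorescence both relative to DMSO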
# PAX8 reporter = PAX8 transcriptional activity inhibition. 360,000 tested, 1.2% active. RMG-I TPO-luciferase reporter, SteadyGlo, 24 h. inhibition, % at 12.6 µM;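 active = mean replicate inhibition at least 60% with every replicate also reaching 60%; inconclusive = only one of the two criteria is met; inactive = mean below 60% and not all replicates reaching 60%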;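 note: luciferase light reporting Pax8 driven TPO promoter activity; plate controls were median of neutral control wells for no effect and mitoxantrone controls for full effect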
# SIRT5 inh = blocks human SIRT5 desuccinylation of peptide | Q9NXA8 | Purified SirT5, succinyl-peptide AMC, trypsin-coupled fluorescence | inhibition, % at 15 µM | 330,000 tested, 1.1% active | AID 652115; in the data active = inhibition above about 15%; inconclusive = no clear call, values can overlap the other calls
# Target sequence (Q9NXA8 whole entry, looked up): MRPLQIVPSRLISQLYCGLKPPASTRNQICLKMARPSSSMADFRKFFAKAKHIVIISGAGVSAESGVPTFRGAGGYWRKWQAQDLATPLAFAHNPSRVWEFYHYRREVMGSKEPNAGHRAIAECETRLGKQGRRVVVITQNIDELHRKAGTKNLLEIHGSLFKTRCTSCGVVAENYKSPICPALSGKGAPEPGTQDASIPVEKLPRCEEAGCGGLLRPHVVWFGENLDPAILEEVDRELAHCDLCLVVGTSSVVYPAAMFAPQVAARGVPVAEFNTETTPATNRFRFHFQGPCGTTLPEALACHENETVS
# Starred values were filed as active, the others as inactive; u = inconclusive; x = not tested or not shown; ! = not active in a repeat.
SMILES,rRNA inh HTS,PGC1a acetyl inh,LGR2 antag,EWS-Fli block,PAX8 reporter,SIRT5 inh
CN(C)c1ccc2c(c1)[C@H]1C[C@H](CC(=O)NCc3cccc(F)c3)O[C@@H](CO)[C@H]1O2,3,-5,-5,-4,11,0
O=c1c2ccccc2c(C=NCCCN2CCOCC2)c(O)n1Cc1ccc2c(c1)OCO2,-29*,x,5,-8,2,0
C/C(=N\NC1=NCCN1)c1ccc(N)c([N+](=O)[O-])c1,11,x,11,-8,4,-1
C[C@@H]1CN([C@H](C)CO)C(=O)c2cc(NC(=O)c3ccccc3)ccc2O[C@@H](C)CCCCO[C@@H]1CN(C)C(=O)Cc1ccccc1,0,8,17,15,x,-4
CCCC(=O)Nc1ccc2c(c1)OC[C@@H](C)N(CC1CCCC1)C[C@@H](C)[C@@H](OC)CN(C)C2=O,1,4,4,-10,1,-1
C=CCc1cc(Cl)ccc1OCCN1CC(C)OC(C)C1 (stereo not drawn),-45,x,11,0,0,1
Cc1nc(S/C(=C\c2ccc(OCc3ccccc3Cl)cc2)C(=O)O)n[nH]1,x,10,-5,x,x,x
O=[N+]([O-])c1ccc(-c2csc(NN=C3CCCC3)n2)cc1,-22*,3,-43,-38,-37,-1
CC(=O)Nc1ccc(CNc2ncnc3ccc(-c4c(C)noc4C)cc23)cc1,-7,-40,-20,70*,-178,x
Cc1[nH]c2ccccc2c1C(=O)C(=O)N1CCN(c2ccccc2Cl)CC1,0,-3,17,x,13,34*
O=C(Nc1ccc2c(c1)[C@@H]1C[C@H](CC(=O)N3CCCCC3)O[C@@H](CO)[C@@H]1O2)c1ccc2c(c1)OCO2,-6,-5,0,-11,-34,5
Cc1c(CC(=O)NCCCCCC(=O)O)c(=O)oc2cc3c(cc12)CCC(C)(C)O3,1,-3,20,-8,4,-41
COc1c(-c2ccc(O)cc2)oc2cc(O)cc(O)c2c1=O,-20*,-11,0,12,x,1
O=C(C[C@H]1C[C@@H]2c3cc(NC(=O)Nc4ccccc4)ccc3O[C@@H]2[C@H](CO)O1)NC1CCCC1,-4,-4,10,-3,-33,0.5*
O=C(C[C@H]1CC[C@@H]2[C@H](COC[C@H](O)CN2Cc2cccc(F)c2)O1)NCc1cccc(F)c1,-9,-2,-15,-3,6,20*!
CCOC(=O)C1=C(C)Nc2ccccc2N=C1NC(=O)c1cccc(S(=O)(=O)N(C)C)c1,-5,-6,-8,x,7,0
Nc1ccc(Oc2cc(N)cc(Oc3ccccc3)c2)cc1,-21*,x,-119,-98,-263,0
Cc1ccc(NC(=O)COC(=O)c2ccc(OC(F)F)cc2)cc1S(=O)(=O)N1CCCCC1,-7,x,-7,3,-12,-4
C[C@@H]1CN([C@H](C)CO)C(=O)c2cc(/C=C/c3ccccc3)cnc2O[C@@H]1CN(C)Cc1cncnc1,3,13,-18,-12,x,-12
CSc1cccc(NC(=O)CCNC(=O)c2ccco2)c1,1,3,14,13,-4,3
C[C@H](CO)N1C[C@H](C)[C@@H](CN(C)C(=O)Nc2ccc3c(c2)OCO3)Oc2cc(C#Cc3ccncc3)ccc2S1(=O)=O,-6,6,-1,49,100*,8
Cc1ccc(NC(=O)CCC(=O)c2cccs2)cc1F,5,x,-40,1,11,101*
C[C@@H](NC(=O)C[C@@H]1CC[C@H](NC(=O)C2CCC2)[C@@H](CO)O1)c1ccccc1,1,-1,11,-1,-6,1
COc1cc(CN2CC3(CN(C(C)=O)C3)c3c([nH]c4cc(OC)ccc34)[C@H]2CO)cc(OC)c1,0,7,0,-8,x,x
Cc1ccccc1-c1cnc2c(c1)C(=O)N([C@H](C)CO)C[C@@H](C)[C@@H](CN(C)C(=O)c1ccncc1)O2,5,2,-11,2,x,-4
SMILES,rRNA inh HTS,PGC1a acetyl inh,LGR2 antag,EWS-Fli block,PAX8 reporter,SIRT5 inh
COc1ccccc1NC(=O)Nc1ccc2c(c1)OC[C@@H](C)N(Cc1ccccc1Cl)C[C@@H](C)[C@H](OC)CN(C)C2=O,4,-2,14,6,48,3
CCOCC(=O)Nc1c(C(=O)Nc2ccc3c(c2)OCCO3)oc2ccccc12,-25*,-15,-25,-15,-112,7
CC(C)(C)NC(=O)/C=C/c1cccs1,10,3,-5,-5,-23,-1
N/C(=N\OC(=O)c1cc([N+](=O)[O-])ccc1Cl)c1ccccn1,-24,1,-22,-6,3,1
O=C(Cc1ccccc1)N[C@@H]1CC[C@@H](CC(=O)N2CCOCC2)O[C@@H]1CO,2,5,-17,-3,-3,0
CCCNC(=O)C[C@H]1CC[C@@H]2[C@@H](COc3ccc(NC(=O)Nc4ccccc4F)cc3C(=O)N2C)O1,-2,-9,-11,9,7,-2
CSc1ccccc1NC(=O)CN(C)CC(=O)c1c(C)[nH]c2ccccc12,-21*,15,-9,10,15,-1
Cc1ccccc1-c1ccc([C@@H]2[C@@H](CO)N3CCCCN(C(=O)NC4CCCC4)C[C@H]23)cc1,-59,7,-7,21,82*,0
O=C(COC(=O)c1ccccc1Cl)NCCC1=CCCCC1,-21*,x,-97,4,-37,0
C[C@H]1CN([C@@H](C)CO)C(=O)c2cc(-c3cncnc3)cnc2O[C@H]1CN(C)C(=O)Cc1ccccn1,1,5,9,1,x,0
CNC[C@@H]1Oc2ncc(-c3ccc(OC)cc3)cc2C(=O)N([C@H](C)CO)C[C@@H]1C,4,3,3,-2,-16,2
CC(=O)N(C)C[C@@H]1Oc2cc(-c3ccccc3)ccc2S(=O)(=O)N([C@H](C)CO)C[C@@H]1C,-4,-7,-20,5,7,13
CCOc1ccc(-c2ccc(SCC)nn2)cc1,4,x,59*,-4,1,4
O=C(/C=C/c1ccccc1)C1C(=O)c2ccccc2C1=O,x,x,-1,12,-34,x
O=C(C[C@@H]1C[C@H]2c3cc(NC(=O)C4CCC4)ccc3O[C@H]2[C@H](CO)O1)NCc1ccc(-c2ccccc2)cc1,1,-16,17,20,u,25*
O=C1OCC2=C1C(c1ccc3c(c1)OCO3)c1cc3c(cc1O2)OCO3 (stereo not drawn),29,x,-30,39,-2,-1
C/C(=N\NC(=S)NC1CCCCC1)c1cccs1,-26*,6,-40,32,-5,0
ClCC1CSC(=NC23CC4CC(CC(C4)C2)C3)O1 (stereo not drawn),-15,0,31,-8,-6,17*
O=C1C=CCCN1S(=O)(=O)/C=C/c1ccccc1,x,59*,x,62*,89*,0
COCC(=O)N(C)C[C@@H]1Oc2cc(C#Cc3ccccc3)ccc2S(=O)(=O)N([C@@H](C)CO)C[C@H]1C,-2,-1,0,-8,x,0
C[C@@H]1CCCCO[C@H](CN(C)Cc2ccccc2)[C@H](C)CN([C@H](C)CO)C(=O)c2cc(NC(=O)CCC(F)(F)F)ccc2O1,0,-2,9,-3,-6,19*
CC(C)Cn1c([N+](=O)[O-])nc2c1c(=O)[nH]c(=O)n2C,17,4,9,20,78*,-3
